In PubChem BioAssay:
Active and inactive are the calls of the source.

Assays:
Albumin (Bos taurus) = Albumin (Bos taurus) (UniProt P02769); assay: bovine serum albumin binders on microarray, profiling panel, artefact control for SMM control protein annotation, biochemical, small-molecule microarray, Alexa647 label, 635/667 nm fluorescence (AID 1118); conditions: BSA-A647 binding, fluorescence 635 nm, higher = more signal;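 also: score merges 667 nm emission intensity and signal-to-noise per printed compound spot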
Chain of Albumin (Bos taurus) (P02769 whole entry, looked up): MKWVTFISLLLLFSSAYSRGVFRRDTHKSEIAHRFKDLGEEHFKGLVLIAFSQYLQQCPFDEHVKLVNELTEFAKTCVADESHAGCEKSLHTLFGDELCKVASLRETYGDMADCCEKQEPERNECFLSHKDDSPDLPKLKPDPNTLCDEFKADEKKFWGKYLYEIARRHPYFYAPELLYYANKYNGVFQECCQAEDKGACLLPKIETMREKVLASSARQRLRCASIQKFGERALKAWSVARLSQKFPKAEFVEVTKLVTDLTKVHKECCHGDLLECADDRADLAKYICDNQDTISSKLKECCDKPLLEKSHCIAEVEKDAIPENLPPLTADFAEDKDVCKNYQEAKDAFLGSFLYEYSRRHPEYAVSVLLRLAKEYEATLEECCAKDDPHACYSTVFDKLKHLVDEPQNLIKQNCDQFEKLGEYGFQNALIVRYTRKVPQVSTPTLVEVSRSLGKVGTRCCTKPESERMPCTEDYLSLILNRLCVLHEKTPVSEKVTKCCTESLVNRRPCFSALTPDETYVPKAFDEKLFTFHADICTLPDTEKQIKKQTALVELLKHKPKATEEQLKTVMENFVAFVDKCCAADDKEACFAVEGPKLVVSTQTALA

[1] = small-molecule microarray binders of probe aXIP, primary screen, biochemical, NeuroSMM set, 635/667 nm fluorescence (AID 1119); conditions: higher = more signal, called active from +8 up or from −8 down;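 also: probe is the protein aXip251-270 applied at 1 µg/mL to compound-printed slides; binding of probe to printed compounds measured as 667 nm fluorescence plus signal to noise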
[2] = small-molecule binders of probe aNOTCH3, primary screen, biochemical, small-molecule microarray, 635/667 nm fluorescence (AID 1120); conditions: higher = more signal;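 also: probe is a biotin-tagged antibody raised against NOTCH3 rather than NOTCH3 protein; score merges spot fluorescence near 667 nm with spot signal to noise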
[3] = small-molecule binders of probe aNOTCH2, primary screen, biochemical, small-molecule microarray, 635/667 nm fluorescence (AID 1121); conditions: higher = more signal;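 also: score merges feature fluorescence read at 667 nm with its signal to noise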
[4] = molecular target: Carbonic anhydrase 2 (Homo sapiens) (UniProt P00918); assay: CAII small-molecule binders, profiling panel, biochemical, small-molecule microarray, Alexa647-labelled CAII (AID 1122); conditions: CAII-A647 binding fluorescence, higher = more signal
[5] = COS7 lysate on small-molecule microarray, probe aHis, 635 nm (AID 1123); conditions: COS7 cell lysate, fluorescence, higher = more signal;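 also: z-score combines 667nm fluorescence intensity with signal-to-noise per printed compound spot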
[6] = compound binding in COS7 lysate, probe aLAP1, primary screen, cell lysate, small-molecule microarray (AID 1124); conditions: probe aLAP1, fluorescence, higher = more signal;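 also: lysate comes from COS7 cells expressing LAP1 and is applied at 0.3 µg/mL; score merges spot fluorescence near 667 nm with signal-to-noise over triplicate slides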
Sam68 (KHDRBS1) = assay: Sam68 small-molecule binders, primary screen, biochemical, small-molecule microarray, 635 nm fluorescence (AID 1125); conditions: small-molecule microarray binding, higher = more signal;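 also: score merges 667 nm channel intensity with signal to noise over triplicate slides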
[7] = tested on: Chordin-like protein 2 (CHRDL2); assay: CHRDL2 small-molecule binders, primary screen, biochemical, small-molecule microarray, 635 nm fluorescence (AID 1126); conditions: small-molecule microarray binding, fluorescence 635 nm; higher = more signal;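 also: printed compound slides probed with Chrdl2 protein at 4 µg/mL for 1 h at 4 C; score merges 667 nm emission intensity with signal to noise over three replicate slides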
[8] = molecular target: Concanavalin-A (Canavalia ensiformis) (UniProt P02866); assay: ConA small-molecule binders, primary screen, artefact control for SMM control protein annotation, biochemical, small-molecule microarray, Alexa647 label, 635 nm (AID 1127); conditions: ConA-A647 binding fluorescence, higher = more signal;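 also: z combines 667 nm emission intensity with signal-to-noise across three replicate slides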
Chain of Concanavalin-A (Canavalia ensiformis) (P02866 whole entry, looked up): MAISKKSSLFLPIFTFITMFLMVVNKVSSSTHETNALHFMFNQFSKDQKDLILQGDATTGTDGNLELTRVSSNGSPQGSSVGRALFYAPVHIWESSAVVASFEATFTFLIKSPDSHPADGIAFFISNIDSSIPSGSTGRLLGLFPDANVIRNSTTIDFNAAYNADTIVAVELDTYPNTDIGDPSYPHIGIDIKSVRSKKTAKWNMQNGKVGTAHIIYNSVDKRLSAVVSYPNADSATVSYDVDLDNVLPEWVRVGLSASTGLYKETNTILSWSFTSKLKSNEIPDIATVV

[9] = anti-His antibody binders, primary screen, artefact control for SMM control protein annotation, biochemical, small-molecule microarray, 635 nm fluorescence (AID 1128); conditions: anti-His Alexa647 antibody binding, higher = more signal;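 also: score merges feature fluorescence with signal-to-noise for each printed compound spot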
[10] = tested on: Human papillomavirus type 1a E7 protein (residues 1-88); assay: HPV1a E7 small-molecule binders, primary screen, biochemical, small-molecule microarray, residues 1-88, 635 nm (AID 1129); conditions: small-molecule microarray binding, fluorescence 635 nm; higher = more signal
[11] = molecular target: Focal adhesion kinase 1 (Homo sapiens) (UniProt Q05397); assay: small-molecule microarray binders of FAK, primary screen, biochemical, 635/667 nm fluorescence, BSA, DTT (AID 1130); conditions: PTK2 binding, 635 nm fluorescence, higher = more signal;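 also: composite of spot emission at 667 nm and signal to noise over triplicate slides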
Chain of Focal adhesion kinase 1 (Homo sapiens) (Q05397 whole entry, looked up): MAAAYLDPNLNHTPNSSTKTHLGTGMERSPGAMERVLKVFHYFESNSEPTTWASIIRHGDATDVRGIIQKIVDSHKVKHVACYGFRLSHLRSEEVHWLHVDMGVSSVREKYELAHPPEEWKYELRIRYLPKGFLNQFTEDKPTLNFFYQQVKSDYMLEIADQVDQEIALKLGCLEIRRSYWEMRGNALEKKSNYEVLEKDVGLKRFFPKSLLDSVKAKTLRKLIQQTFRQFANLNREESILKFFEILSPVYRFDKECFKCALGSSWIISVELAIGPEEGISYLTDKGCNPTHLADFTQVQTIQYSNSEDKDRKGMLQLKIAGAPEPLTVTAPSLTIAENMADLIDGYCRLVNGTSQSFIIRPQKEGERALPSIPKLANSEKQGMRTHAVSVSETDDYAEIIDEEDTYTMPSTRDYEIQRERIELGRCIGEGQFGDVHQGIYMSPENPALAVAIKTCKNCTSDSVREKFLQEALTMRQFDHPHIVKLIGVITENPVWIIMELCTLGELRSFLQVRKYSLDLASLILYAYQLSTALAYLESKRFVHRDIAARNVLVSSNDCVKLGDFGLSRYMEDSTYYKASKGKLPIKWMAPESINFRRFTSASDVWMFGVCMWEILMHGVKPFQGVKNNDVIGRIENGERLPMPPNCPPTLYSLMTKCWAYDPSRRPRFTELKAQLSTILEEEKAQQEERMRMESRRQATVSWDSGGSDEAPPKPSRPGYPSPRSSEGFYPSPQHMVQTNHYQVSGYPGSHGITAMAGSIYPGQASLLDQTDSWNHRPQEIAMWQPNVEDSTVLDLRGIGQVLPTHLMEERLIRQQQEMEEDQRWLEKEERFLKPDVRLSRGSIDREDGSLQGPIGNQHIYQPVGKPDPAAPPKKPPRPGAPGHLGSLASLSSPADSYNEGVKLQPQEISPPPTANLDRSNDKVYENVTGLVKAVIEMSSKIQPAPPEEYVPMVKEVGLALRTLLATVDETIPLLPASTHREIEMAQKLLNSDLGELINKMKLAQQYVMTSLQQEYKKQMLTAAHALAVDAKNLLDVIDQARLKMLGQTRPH

[12] = tested on: Fibrinogen (Alexa647-labelled); assay: fibrinogen binders on compound microarrays, profiling panel, artefact control for SMM control-protein annotation, biochemical, small-molecule microarray, 635/667 nm fluorescence (AID 1131); conditions: fibrinogen-A647 binding fluorescence, higher = more signal;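 also: z-score merges 667 nm fluorescence with per-spot signal-to-noise over triplicate slides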
[13] = molecular target: Follistatin (Homo sapiens) (UniProt P19883); assay: follistatin binders on small-molecule microarrays, primary screen, biochemical, small-molecule microarray, 635/667 nm fluorescence (AID 1132); conditions: FST binding, 635 nm fluorescence, higher = more signal
Chain of Follistatin (Homo sapiens) (P19883 whole entry, looked up): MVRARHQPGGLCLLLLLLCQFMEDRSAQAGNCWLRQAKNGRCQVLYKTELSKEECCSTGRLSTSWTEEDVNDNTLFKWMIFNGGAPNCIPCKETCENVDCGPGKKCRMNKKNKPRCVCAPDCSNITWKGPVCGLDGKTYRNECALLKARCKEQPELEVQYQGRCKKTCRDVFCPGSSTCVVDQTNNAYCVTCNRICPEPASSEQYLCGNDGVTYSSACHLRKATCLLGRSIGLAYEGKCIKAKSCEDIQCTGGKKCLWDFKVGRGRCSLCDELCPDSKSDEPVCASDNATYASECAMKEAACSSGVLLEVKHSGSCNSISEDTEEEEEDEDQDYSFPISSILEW

[14] = molecular target: Fibroblast growth factor 2 (Homo sapiens) (UniProt P09038); assay: FGF2 binders on small-molecule microarrays, primary screen, biochemical, small-molecule microarray, 635/667 nm fluorescence (AID 1133); conditions: small-molecule microarray binding, FGF2, fluorescence 635/667; higher = more signal
Chain of Fibroblast growth factor 2 (Homo sapiens) (P09038 whole entry, looked up): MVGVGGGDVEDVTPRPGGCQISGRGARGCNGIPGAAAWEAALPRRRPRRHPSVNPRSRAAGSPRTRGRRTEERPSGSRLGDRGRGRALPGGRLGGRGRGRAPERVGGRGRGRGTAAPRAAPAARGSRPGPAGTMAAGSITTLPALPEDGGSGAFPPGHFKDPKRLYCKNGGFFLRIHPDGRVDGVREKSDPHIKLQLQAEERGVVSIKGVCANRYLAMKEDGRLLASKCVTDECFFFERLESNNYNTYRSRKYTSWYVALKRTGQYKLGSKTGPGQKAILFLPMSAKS

[15] = mitochondrial membrane potential change in A549 cells, profiling panel, cell-based, JC-1 fluorescence, basal, 24 h, 100 nL (AID 1138); conditions: higher = more signal;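 also: A549 lung adenocarcinoma cells under basal conditions with no added stimulus; test concentration not given here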
Lefty1 = Lefty1 binders on small-molecule microarrays, primary screen, biochemical, small-molecule microarray, 635/667 nm fluorescence (AID 1139); conditions: small-molecule microarray binding, fluorescence 635/667; higher = more signal
[16] = tested on: wheat germ agglutinin (Triticum aestivum), Alexa647-labelled; assay: wheat germ agglutinin binders on compound microarrays, profiling panel, artefact control for SMM control-protein annotation, biochemical, small-molecule microarray, 635/667 nm fluorescence (AID 1140); conditions: WGA-A647 binding, 635 nm fluorescence, higher = more signal;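 also: score merges 667 nm feature emission with signal to noise over triplicate slides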
[17] = molecular target: Luciferin 4-monooxygenase (Photinus pyralis) (UniProt P08659); assay: firefly luciferase enzyme inhibitors, primary screen, biochemical, luminescence, purified enzyme, 2006 set (AID 1141); conditions: SteadyGlo luminescence, 30 min, higher = more signal, called active from +8 up or from −8 down;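 also: cell-free assay with purified firefly luciferase at 100 ng per well in PBS; test concentration not given here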
Chain of Luciferin 4-monooxygenase (Photinus pyralis) (P08659 whole entry, looked up): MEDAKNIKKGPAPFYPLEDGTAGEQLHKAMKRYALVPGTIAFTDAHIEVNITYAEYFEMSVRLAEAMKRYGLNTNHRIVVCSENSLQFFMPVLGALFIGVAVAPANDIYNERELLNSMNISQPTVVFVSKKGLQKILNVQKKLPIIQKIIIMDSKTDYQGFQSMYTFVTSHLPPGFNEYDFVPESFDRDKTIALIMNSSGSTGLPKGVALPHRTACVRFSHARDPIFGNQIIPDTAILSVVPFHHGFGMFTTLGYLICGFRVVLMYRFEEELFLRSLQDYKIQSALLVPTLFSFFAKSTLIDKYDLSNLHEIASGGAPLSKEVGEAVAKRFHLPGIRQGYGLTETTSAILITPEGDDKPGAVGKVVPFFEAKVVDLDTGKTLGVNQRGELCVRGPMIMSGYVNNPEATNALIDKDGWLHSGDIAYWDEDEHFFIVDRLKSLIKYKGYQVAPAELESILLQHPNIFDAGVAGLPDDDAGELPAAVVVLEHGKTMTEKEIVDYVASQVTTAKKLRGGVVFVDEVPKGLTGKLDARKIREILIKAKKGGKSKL

| Structure (SMILES) | composite z-score (Albumin (Bos taurus)) | composite Z-score [1] | composite z-score [2] | composite z-score [3] | composite z-score [4] | composite z-score [5] | composite z-score [6] | composite z-score (Sam68 (KHDRBS1)) | composite z-score [7] | composite z-score [8] | composite z-score [9] | composite z-score [10] | composite z-score [11] | composite z-score [12] | composite z-score [13] | composite z-score [14] | z-score [15] | composite z-score (Lefty1) | composite z-score [16] | z-score [17] |
| --- | --- | --- | --- | --- | --- | --- | --- | --- | --- | --- | --- | --- | --- | --- | --- | --- | --- | --- | --- | --- |
| C=CCC(OC(C)=O)[C@@H]1[C@@H](N(Cc2cccc3ccccc23)C(=O)c2cccc3ccccc23)c2cc(OCCCO)ccc2N1C(=O)Cc1ccc(OC)cc1 (stereo not given in full) | 0.107 | 0.464 (inactive) | 0.128 | -0.0797 | 0.447 | 1.04 | 0.484 | 0.457 | 0.0561 | -0.653 | 0.856 | 0.0512 | -0.0125 | 0.263 | 0.921 | 0.103 | 0.924 | 0.306 | 0.655 | -0.378 (inactive) |
| C=CCN1C(=O)[C@@]2(O[C@@H](CCn3cc(CCO)nn3)[C@H]([Si](C)(C)c3ccc(OC)cc3)[C@H]2C)c2cc(NC(=O)c3ccc(OC)cc3)ccc21 | -0.0754 | -0.444 (inactive) | 0.0676 | 0.443 | 0.156 | 1.36 | 0.493 | 1.15 | 0.808 | 1.08 | 0.309 | 0.812 | 0.129 | 0.323 | 1.14 | 0.645 | 2.77 | 1.02 | 0.922 | -1.51 (inactive) |
| C=CCOC(=O)[C@H]1[C@@H]2C(=O)O[C@@H](c3ccccc3)[C@@H](c3ccccc3)N2[C@@H](c2ccc(OCCOC(=O)[C@H]3C[C@H]4C(=O)N5CCC[C@H]5C(=O)N4[C@H]3c3cccc(OCCO)c3)cc2)[C@]12C(=O)Nc1ccccc12 | -0.592 | 1.51 (inactive) | -0.0647 | -0.0424 | 0.466 | 2.31 | -0.103 | 1.31 | 1.37 | 0.96 | 1.34 | 1.16 | 0.903 | 0.47 | 1.34 | 1.57 | -0.851 | 0.628 | 0.828 | -1.23 (inactive) |
| O=C1O[C@H](c2ccccc2)[C@H](c2ccccc2)N2[C@H]1[C@@H](C(=O)NC[C@H](O)c1ccccc1)[C@]1(C(=O)Nc3ccc(C#CC4(O)CCCCCC4)cc31)[C@H]2c1ccc(O)cc1 | 0.647 | 0.601 (inactive) | 0.246 | -0.0404 | 0.359 | 0.892 | 1.07 | 1.33 | 0.233 | 1.12 | 1.23 | 0.843 | 0.333 | 0.574 | 1.31 | 1.01 | -0.105 | 0.873 | 0.588 | -1.56 (inactive) |
| O=C(O)[C@H]1C[C@H]2C(=O)NCC(=O)N2[C@H]1c1cccc(OCCO)c1 | -0.542 | 0.0953 (inactive) | 0.173 | -0.126 | 0.502 | 0.787 | -0.156 | 0.89 | 0.0805 | 1.09 | 1.48 | 0.221 | 0.457 | 0.742 | 1.27 | 0.161 | 1.14 | -0.13 | 0.655 | -1.6 (inactive) |
| CCN(CC)c1ccc(N2CC=CC34O[C@@H]5C=CCOC(=O)[C@@H]5[C@H]3C(=O)N(C(C)CO)[C@@H]4C2=O)cc1 (stereo not given in full) | -1.28 | -0.237 (inactive) | -0.213 | -0.126 | 0.0808 | -0.67 | 0.0745 | -1.69 | -1.35 | -1.51 | -1.34 | -1.28 | -1.02 | -2.61 | -1.04 | -1.13 | 1.39 | -1.65 | -1.07 | -0.822 (inactive) |
| COc1ccc([Si](C)(C)[C@H]2[C@H](CCO)O[C@@]3(C(=O)N(Cc4ccc(N5C(=O)c6cccc7cccc5c67)cc4)c4ccccc43)[C@@H]2C)cc1 | 0.258 | 0.466 (inactive) | -0.214 | -0.123 | 0.346 | 0.249 | 0.0741 | -0.465 | -1.06 | 0.609 | 0.21 | -0.141 | -0.266 | 0.193 | -0.771 | -0.611 | 1.9 | -0.255 | 0.796 | -0.558 (inactive) |
| C=C(COC)C(=O)CC[C@H](OC(=O)c1cccnc1)c1cccc(OCCO)c1 | -0.197 | -0.19 (inactive) | 0.53 | 0.156 | 0.608 | 0.613 | 0.123 | 0.579 | 0.601 | -0.0509 | -0.107 | 0.0325 | 0.481 | -0.09 | 0.896 | 1.57 | 1.39 | 1.05 | -0.363 | -2.13 (inactive) |
| C=C(CCCC)/C(=C/C[C@@H](OC(=O)c1ccncc1)c1ccc(OCCO)cc1)c1cnc2ccccc2c1 | 0.26 | -0.0966 (inactive) | 0.135 | -0.0859 | 0.948 | 0.814 | 2.07 | 1.03 | 1.44 | 1.15 | 0.921 | 0.775 | -0.438 | 0.577 | 1.44 | 1.62 | 0.985 | 1.64 | 1.35 | -2.3 (inactive) |
| C=CCC1(CC=C)C[C@H]2CO[C@H](c3ccc(OC)cc3)N2C1=O | -1.14 | -0.258 (inactive) | -0.154 | -0.155 | 0.448 | -0.348 | 0.157 | -0.082 | 1.3 | 0.0736 | 0.413 | -0.154 | -0.256 | -0.78 | 1.23 | 0.15 | 1.31 | 0.458 | 1.28 | -1.13 (inactive) |
